# According to PubChem BioAssay (EPA / NIEHS):
# Several values for one entry are separate records, joined by “and”; a condition that tells them apart may be missing. Equal entries are not always repeated. Inconclusive results are not listed. The source holds several records for some structures; these can differ, active in one and inactive in another. Activity calls are given as the source filed them. How the source made its calls: active means hit-call score of the fitted dose curve at least 0.9, where 1 is the maximum; inconclusive means response in the unintended direction; inactive means score below 0.9.
# Biological target: human Peroxisome Proliferator-activated Receptor alpha (PPARa), PPARA (gene 5465) (UniProt Q07869)
# Sequence (Q07869 whole entry, looked up): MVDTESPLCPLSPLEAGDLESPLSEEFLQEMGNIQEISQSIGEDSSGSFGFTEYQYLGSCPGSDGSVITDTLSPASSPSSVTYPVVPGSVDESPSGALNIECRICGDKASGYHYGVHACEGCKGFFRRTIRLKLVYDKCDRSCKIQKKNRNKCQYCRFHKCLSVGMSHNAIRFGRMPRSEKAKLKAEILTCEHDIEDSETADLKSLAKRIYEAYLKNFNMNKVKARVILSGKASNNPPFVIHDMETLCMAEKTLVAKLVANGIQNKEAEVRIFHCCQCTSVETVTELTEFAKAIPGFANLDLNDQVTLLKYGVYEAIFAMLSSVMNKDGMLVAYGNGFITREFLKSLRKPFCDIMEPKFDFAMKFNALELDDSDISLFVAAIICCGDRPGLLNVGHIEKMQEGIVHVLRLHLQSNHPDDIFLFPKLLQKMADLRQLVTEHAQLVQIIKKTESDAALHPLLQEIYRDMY
# Assay: ATG_PPARa_TRANS: Attagene TRANS-FACTORIAL HepG2 Assay for human Peroxisome Proliferator-activated Receptor alpha (PPARa) (AID 2283001);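 on AC50: potency for gain of reporter signal over DMSO so agonist or activator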
# Protocol: ATG_TRANS is a cell-based, multiplexed-readout assay that uses HepG2, a human liver cell line, with measurements taken at 24 hours after chemical dosing in a 24-well plate.ATG_PPARa_TRANS is one of 30 assay component(s) measured or calculated from the ATG_TRANS assay. It is designed to make measurements of mRNA induction, a form of inducible reporter, as detected with fluorescence intensity signals by Reverse transcription polymerase chain reaction (RT-PCR) and Capillary electrophoresis technology.Data from the assay component ATG_PPARa_TRANS was analyzed into 1 assay endpoint. This assay endpoint, ATG_PPARa_TRANS, was analyzed in the positive analysis fitting direction relative to DMSO as the negative control and baseline of activity. Using a type of inducible reporter, measures of mRNA for gain-of-signal activity can be used to understand the reporter gene at the transcription factor-level as they relate to the gene PPARA. Furthermore, this assay endpoint can be referred to as a primary readout, because this assay has produced multiple assay endpoints where this one serves a reporter gene function. To generalize the intended target to other relatable targets, this assay endpoint is annotated to the nuclear receptor intended target family, where the subfamily is non-steroidal.
# Human liver HepG2 cells are transiently transfected with multiple reporter transcription units (MRTUs) in 6-well plates using FuGene 6 reagent (Roche; 3 ml FuGene/1 mg DNA). The MRTU constructs are regulated by a cis-regulating element (promoter). […] A major difference between the CIS and TRANS system is that in CIS activities of endogenous TFs are measured, whereas the TRANS assay evaluates changes in activities of exogenous, chimeric NR-Gal4 proteins. […] At the end of 24 hour incubation, total RNA was isolated using TriZol reagent (Invitrogen). The isolated RNA is then reverse-transcribed using oligo(dT) primer and Mo-MLV reverse transcriptase (Invitrogen) with DNAse I (Ambion) treatment for 30 min. The one-tenth of the produced cDNA was amplified by PCR using Taq DNA polymerase (Invitrogen) and two reporter sequence-specific primers. The PCR products were fluorescently labeled by primer extension with 6-arboxyfluorescein (6-FAM) 5'-labeled reporter sequence-specific primer (2 min at 95 C, 20 s at 68 C and 10 min at 72 C) and these products were digested with 5U of HpaI (New England Biolabs) for 2h at 37 C. The fragments were purified using Qiaquick PCR columns (Qiagen), analyzed on an ABI 3130xL genetic analyzer (Applied Biosystems) with peak positions identified by using a set of X-rhodamine (ROX)-labeled MapMarker1000 molecular weight standards (BioVentures). The raw capillary electrophoresis data was processed using Attagraph software (Attagene).
Compound,outcome,AC50
O=c1oc2ccccc2c(O)c1C(CC(O)c1ccc(-c2ccc(Br)cc2)cc1)c1ccccc1 (stereo not given),inactive,25.3 µM (active)
Nc1c(Oc2ccccc2)cc(O)c2c1C(=O)c1ccccc1C2=O,inactive,
CCCCCCCCCCCCc1cccc(S(=O)(=O)O)c1,,30 µM (active)
Cc1cc(C)cc(C)c1,inactive,
Cc1cc(SCc2sc(-c3ccc(C(F)(F)F)c(F)c3)nc2C)ccc1OCC(=O)O,,0.201 µM (active)
Cc1ccc2nc3sc(=O)sc3nc2c1,inactive,
O=C1c2ccccc2C(=O)C1C(=O)C(c1ccccc1)c1ccc(Cl)cc1 (stereo not given),inactive,
C[CH2][Hg][S]c1ccccc1C(=O)O,inactive,
Oc1ccc(Cc2ccc(O)cc2)cc1,inactive,
CN(C)c1ccc(N=O)cc1,inactive,
O=S(=O)(C(Cl)(Cl)Cl)C(Cl)(Cl)Cl,inactive,
CCOC(=O)OC1=C(c2cc(C)ccc2C)C(=O)NC12CCC(OC)CC2 (stereo not given),inactive,
C#CCOC(=O)/C=C(C)/C=C/CC(C)CCCC(C)C (stereo not given),,14.9 µM (active)
CC1(C)COP(Oc2ccccc2)OC1,inactive,
CN(C)CCN(C)C,inactive,
c1ccc2sc(SNC3CCCCC3)nc2c1,inactive,
O=C(CCl)Nc1ccccc1,inactive,
CC(c1ccc(O)cc1)c1ccc(O)cc1,inactive,
CCCSP(=S)(OCC)Oc1ccc(Cl)cc1Cl (stereo not given),inactive,
CCCCCCCCCCCCOS(=O)(=O)O,,3.86 µM (active) and 12.1 µM (active)

Compound,outcome,AC50
N#CCCC(Br)(C#N)CBr (stereo not given),inactive,
CC(C=O)Cc1ccc2c(c1)OCO2 (stereo not given),inactive,
CNC(=O)N(C)c1nc2ccccc2s1,inactive,
C=CC(=O)[O][Sn]([CH2]CCC)([CH2]CCC)[CH2]CCC,,0.599 µM (active)
CCN(CC)C(=O)C(Cl)=C(C)OP(=O)(OC)OC,inactive,
Cc1cc(Cl)ccc1O,inactive,
CCCCN(CCCC)C(=S)S,inactive,
COP(=S)(OC)Oc1cc(Cl)c(I)cc1Cl,,38 µM (active)
C=CCOC(F)(C(F)(F)F)C(F)(F)F,inactive,
N#Cc1ccccc1N,inactive,
Nc1nc(=S)[nH][nH]1,inactive,
NC(=O)CCl,inactive,
C=CCCl,inactive,
CCN(CCO)CCO,inactive,
Cc1ccc(CCl)cc1,inactive,
Cc1cc(Cl)ccc1OC(C)C(=O)O (stereo not given),inactive,
Nc1ccc(-c2ccccc2)cc1,inactive,
CCCSP(=S)(OCC)Oc1ccc(SC)cc1 (stereo not given),inactive,
O=c1nc(O)n(Cl)c(=O)n1Cl,inactive,
